This note sets out measurements from PubChem BioAssay (NCATS).

Inconclusive results are not listed. Active and inactive are the calls of the source. Unless noted, calls come from the whole dose curve; as a rule, active = well fitted curve in the direction sought with a large enough effect; inconclusive = small, poorly fitted or top-dose-only effect, or another doubt; inactive = no such curve, though single readings can be large; an effect the other way counts as inactive or inconclusive.

In experiment [1] the target is Peptidyl-prolyl cis-trans isomerase NIMA-interacting 1 (Homo sapiens) (UniProt Q13526). In words: qHTS Validation Assay to Find Inhibitors of Pin1 (AID 504536; active = well fitted inhibition curve with a large enough effect in the polarisation, with a control signal flat, not every such curve was filed as active; the % refers to the polarisation;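 note: 0% = full Pin1 enzyme wells and -100% = no-enzyme wells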). The essentials: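 Fluorescence polarization competition: compounds (titration) displace HiFluor-488-labeled Pin1-1b peptide from Pin1 (0.3 uM final) in pH 7.5 HEPES buffer with DTT, 10 min at room temperature; %Activity normalized to no-enzyme wells, curves fitted.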
Peptidyl-prolyl cis-trans isomerase NIMA-interacting 1 (Homo sapiens), sequence (Q13526 whole entry, looked up): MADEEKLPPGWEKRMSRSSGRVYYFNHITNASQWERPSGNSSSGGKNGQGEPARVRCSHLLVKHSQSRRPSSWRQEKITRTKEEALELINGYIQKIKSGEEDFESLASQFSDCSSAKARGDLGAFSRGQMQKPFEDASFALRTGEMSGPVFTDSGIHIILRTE
A general note: Quantitative high-throughput screening tests each substance at several concentrations.

In experiment [2] the target is Phosphoglycerate kinase, glycosomal (Trypanosoma brucei brucei) (UniProt P07378). As to the kind of experiment: qHTS Validation Assay to Find Inhibitors of Phosphoglycerate Kinase (AID 504547).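 Note: control wells lack PGK and mark full inhibition.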 The essentials: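 Inhibition of the enzyme is judged by a Kinase-Glo Plus luminescent signal following a one-hour incubation at room temperature. Because 1,3-BPG is unstable, it is made in situ by GAPDH at 100nM final; no-PGK wells define the baseline.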
Phosphoglycerate kinase, glycosomal (Trypanosoma brucei brucei), sequence (P07378 whole entry, looked up): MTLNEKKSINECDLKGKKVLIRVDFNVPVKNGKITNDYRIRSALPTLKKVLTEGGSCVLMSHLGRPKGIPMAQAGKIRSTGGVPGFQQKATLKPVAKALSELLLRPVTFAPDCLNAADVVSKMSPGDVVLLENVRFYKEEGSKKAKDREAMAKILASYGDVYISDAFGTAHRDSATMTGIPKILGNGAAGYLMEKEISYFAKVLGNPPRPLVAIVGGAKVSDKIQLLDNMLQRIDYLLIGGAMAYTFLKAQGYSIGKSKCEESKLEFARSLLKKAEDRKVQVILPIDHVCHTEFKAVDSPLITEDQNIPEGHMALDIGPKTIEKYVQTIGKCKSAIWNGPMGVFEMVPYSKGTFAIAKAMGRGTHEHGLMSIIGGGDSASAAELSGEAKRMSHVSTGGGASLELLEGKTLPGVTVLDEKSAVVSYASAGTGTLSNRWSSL

Experiment [3] has as its target phosphoglycerate mutase (Leishmania major) (UniProt Q4Q090). As to the kind of experiment: qHTS Validation Assay to Find Inhibitors of Phosphoglycerate Mutase (AID 504548).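 Note: end-point luminescence from Kinase-GloPlus after the PGAM reaction; series mostly up to about 58 µM; % is set by controls: 0 for no effect and ±100 for the full control effect.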 To be noted: Potency: inhibition qHTS. The essentials:
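L. major PGAM (1.25nM final) was added to substrate buffer and pinned compound, incubated 45 minutes at room temperature, then Kinase-GloPlus added; luminescence read after 10 minutes. Buffer: 100 mM TEA pH 7.6, 5 mM MgCl2, 0.01% Tween-20.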

In experiment [4] the target is Ubiquitin carboxyl-terminal hydrolase 1 (Homo sapiens) (UniProt O94782). In words: Inhibitors of USP1/UAF1: Pilot qHTS (AID 504865).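 Note: rhodamine fluorescence freed from ubiquitin-rhodamine substrate followed over time; top concentration of the series differs between compounds; % is set by controls: 0 for no effect and ±100 for the full control effect; nearly all actives have a fitted effect of over 35% in size.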 The essentials: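 Deubiquitinase activity followed as kinetic rhodamine fluorescence release from 150 nM Ub-Rho. 1 nM USP1/UAF1 with compound, after 15 min room-temperature preincubation, in HEPES pH 7.8 buffer containing TCEP, EDTA, BSA and Tween-20.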
Ubiquitin carboxyl-terminal hydrolase 1 (Homo sapiens), sequence (O94782 whole entry, looked up): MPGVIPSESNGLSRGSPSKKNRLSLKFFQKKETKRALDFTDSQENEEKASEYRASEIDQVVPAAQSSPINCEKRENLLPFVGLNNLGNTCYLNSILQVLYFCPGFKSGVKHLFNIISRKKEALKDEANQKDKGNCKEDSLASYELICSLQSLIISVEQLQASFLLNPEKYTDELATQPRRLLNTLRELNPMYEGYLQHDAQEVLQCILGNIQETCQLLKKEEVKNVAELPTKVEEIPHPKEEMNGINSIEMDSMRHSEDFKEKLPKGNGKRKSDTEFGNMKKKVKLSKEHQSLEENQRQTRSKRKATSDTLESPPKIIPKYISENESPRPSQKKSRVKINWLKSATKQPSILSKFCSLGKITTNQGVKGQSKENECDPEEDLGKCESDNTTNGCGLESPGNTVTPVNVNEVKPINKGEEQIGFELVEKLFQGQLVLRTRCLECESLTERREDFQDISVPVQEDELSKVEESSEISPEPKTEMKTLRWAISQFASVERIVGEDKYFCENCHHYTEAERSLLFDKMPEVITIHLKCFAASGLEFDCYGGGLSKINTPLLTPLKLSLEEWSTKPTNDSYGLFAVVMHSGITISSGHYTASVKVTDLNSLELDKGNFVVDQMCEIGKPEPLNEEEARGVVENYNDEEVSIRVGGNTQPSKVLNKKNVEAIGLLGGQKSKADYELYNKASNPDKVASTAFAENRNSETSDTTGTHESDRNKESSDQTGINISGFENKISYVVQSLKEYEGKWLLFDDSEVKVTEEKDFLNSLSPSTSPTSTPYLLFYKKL

A short description of experiment [5]: qHTS for Inhibitors of ATXN expression: Validation (AID 588378). Note: nearly all actives have a fitted effect of over 75% in size. Note: potency is the fitted concentration of half-maximal effect. An outline of the steps: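 Luciferase luminescence (Bright-Glo) from an ATXN2-FFLuc HEK293 line after 24 h compound exposure at 37 °C, preceded by a CellTiter-Fluor fluorescence viability read. Serial dilutions of a reference ATXN2 inhibitor and a luciferase inhibitor served as controls.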
Experiment [6] is described as follows: qHTS for Inhibitors of ATXN expression: Validation of Cytotoxic Assay (AID 588349).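 Note: cells exposed to compound for 72 hr; % is set by controls: 0 for no effect and ±100 for the full control effect.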 An outline of the steps:
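HEK293, compound dose series, 72 hr / 37 degrees C; viability via CellTiter Glo (intracellular ATP).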

The target in experiment [7] is Glucocorticoid receptor (Homo sapiens) (UniProt P04150). In words: qHTS assay for small molecule agonists of glucocorticoid receptor signaling (AID 588532; active = well fitted curve in the direction sought with a large enough effect in the signal ratio, with a control signal flat; the % refers to the signal ratio;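 note: 100% = dexamethasone at 0.1 µM and 0% = DMSO only wells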). The following applies: HeLa MMTV-bla, beta-lactamase ratio, agonist, 18 h; stronger effect = higher value; percent of dexamethasone control, DMSO zero. An outline of the steps: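 Agonist-mode qHTS: GRE-driven beta-lactamase in HeLa cells exposed 18 h to titrated compounds (up to 92 uM), then CCF4 ratio read after 2 h at RT; Hill-fitted EC50, efficacy relative to 0.1 uM dexamethasone.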
Glucocorticoid receptor (Homo sapiens), sequence (P04150 whole entry, looked up): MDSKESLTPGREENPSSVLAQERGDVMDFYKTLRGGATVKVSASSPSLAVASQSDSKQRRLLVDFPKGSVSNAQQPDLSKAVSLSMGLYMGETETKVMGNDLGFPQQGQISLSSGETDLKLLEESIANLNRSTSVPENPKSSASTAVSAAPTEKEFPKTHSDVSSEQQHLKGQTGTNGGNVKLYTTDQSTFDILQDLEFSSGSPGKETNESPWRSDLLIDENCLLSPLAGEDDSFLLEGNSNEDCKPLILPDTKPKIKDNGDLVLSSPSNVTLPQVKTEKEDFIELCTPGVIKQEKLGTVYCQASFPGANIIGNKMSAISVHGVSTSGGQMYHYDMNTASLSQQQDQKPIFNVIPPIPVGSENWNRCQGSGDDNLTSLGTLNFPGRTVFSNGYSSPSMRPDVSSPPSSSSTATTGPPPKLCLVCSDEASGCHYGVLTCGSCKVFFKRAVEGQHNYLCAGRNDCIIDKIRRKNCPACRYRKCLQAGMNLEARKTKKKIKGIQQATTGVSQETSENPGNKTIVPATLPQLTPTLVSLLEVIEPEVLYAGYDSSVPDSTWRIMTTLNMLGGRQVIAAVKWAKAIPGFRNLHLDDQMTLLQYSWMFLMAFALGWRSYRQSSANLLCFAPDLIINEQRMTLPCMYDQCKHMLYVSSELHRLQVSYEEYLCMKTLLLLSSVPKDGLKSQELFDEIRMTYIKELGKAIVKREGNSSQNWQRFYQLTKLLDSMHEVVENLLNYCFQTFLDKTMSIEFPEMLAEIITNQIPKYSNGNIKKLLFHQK

Experiment [8] has the same target. In words: qHTS assay for small molecule antagonists of glucocorticoid receptor signaling (AID 588533; active = well fitted inhibition curve with a large enough effect in the signal ratio, with a control signal flat, not every such curve was filed as active; the % refers to the signal ratio;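 note: cells stimulated with 2 nM dexamethasone as agonist; % is set by controls: 0 for no effect and ±100 for the full control effect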). The essentials:
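Antagonist-mode qHTS: compound titrations added to GRE-bla HeLa cells, then dexamethasone 2 nM final; 18 h, 37 C. CCF4 FRET fluorescence normalized to dexamethasone and DMSO; IC50 from Hill fit.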

For experiment [9], the target named is Peroxisome proliferator-activated receptor gamma (Homo sapiens) (UniProt P37231). As to the kind of experiment: qHTS assay for small molecule agonists of peroxisome proliferator-activated receptor gamma signaling (AID 588536; active = well fitted curve in the direction sought with a large enough effect in the signal ratio, with a control signal flat, not every such curve was filed as active; the % refers to the signal ratio;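 note: 0% = DMSO basal wells and 100% = rosiglitazone at 2 µM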). The essentials: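 Ratiometric blue/green fluorescence (405 nm excitation; 460 and 530 nm emission) from CCF4-loaded HEK293 reporter cells serves as signal. Exposure to test compounds lasts 16 h at 37 C in medium containing 1% charcoal/dextran-treated serum.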
Peroxisome proliferator-activated receptor gamma (Homo sapiens), sequence (P37231 whole entry, looked up): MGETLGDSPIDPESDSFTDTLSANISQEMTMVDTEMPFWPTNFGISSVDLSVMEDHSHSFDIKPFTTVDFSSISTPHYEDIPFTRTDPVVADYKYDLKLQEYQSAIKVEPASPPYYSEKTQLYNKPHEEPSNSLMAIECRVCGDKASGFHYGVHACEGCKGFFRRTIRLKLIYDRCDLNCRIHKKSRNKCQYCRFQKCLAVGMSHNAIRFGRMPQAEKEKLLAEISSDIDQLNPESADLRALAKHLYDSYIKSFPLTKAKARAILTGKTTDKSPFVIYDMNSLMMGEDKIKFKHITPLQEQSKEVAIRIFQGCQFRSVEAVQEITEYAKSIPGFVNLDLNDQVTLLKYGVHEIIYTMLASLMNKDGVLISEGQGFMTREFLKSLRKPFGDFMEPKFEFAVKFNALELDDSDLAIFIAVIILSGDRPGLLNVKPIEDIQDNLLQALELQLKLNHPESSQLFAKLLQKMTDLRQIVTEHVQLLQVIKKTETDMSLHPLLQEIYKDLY

A short description of experiment [10]: qHTS assay for small molecule agonists of retinoid X receptor alpha signaling (AID 588544). The following applies: HEK293T RXRa-UAS-bla, beta-lactamase reporter, 18 h; 530 nm emission.
The target of experiment [11] is Estrogen receptor (Homo sapiens) (UniProt P03372). In words: qHTS assay for small molecule antagonists of estrogen receptor alpha signaling (AID 588513; active = well fitted curve in the direction sought with a large enough effect in the signal ratio, with a control signal flat, not every such curve was filed as active; the % refers to the signal ratio; note: % is set by controls: 0 for no effect and ±100 for the full control effect). An outline of the steps: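 Antagonist mode: inhibition of 0.5 nM 17-beta-estradiol-driven beta-lactamase reporter in HEK 293 ER-alpha-UAS-bla cells, 18 h at 37C, CCF4 readout after 2 h at RT. Normalised to estradiol and DMSO; titration fitted to Hill.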
Estrogen receptor (Homo sapiens), sequence (P03372 whole entry, looked up): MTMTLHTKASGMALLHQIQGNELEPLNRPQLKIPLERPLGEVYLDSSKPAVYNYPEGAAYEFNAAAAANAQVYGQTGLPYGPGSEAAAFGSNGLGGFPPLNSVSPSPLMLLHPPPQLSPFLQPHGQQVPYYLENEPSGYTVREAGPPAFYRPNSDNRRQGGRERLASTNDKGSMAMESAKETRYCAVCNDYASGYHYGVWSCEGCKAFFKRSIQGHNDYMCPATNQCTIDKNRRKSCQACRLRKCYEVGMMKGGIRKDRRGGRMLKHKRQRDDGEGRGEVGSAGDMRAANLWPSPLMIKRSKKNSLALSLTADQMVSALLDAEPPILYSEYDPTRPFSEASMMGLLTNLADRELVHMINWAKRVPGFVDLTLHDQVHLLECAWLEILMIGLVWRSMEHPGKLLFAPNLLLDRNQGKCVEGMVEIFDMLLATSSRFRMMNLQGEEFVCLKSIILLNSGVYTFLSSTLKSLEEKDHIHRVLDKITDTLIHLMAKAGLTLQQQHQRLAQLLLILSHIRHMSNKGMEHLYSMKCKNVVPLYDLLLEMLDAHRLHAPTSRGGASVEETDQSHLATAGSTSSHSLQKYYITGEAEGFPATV

Experiment [12] shares this target. In words: qHTS assay for small molecule agonists of estrogen receptor alpha signaling (AID 588514; calls by dose curve;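 note: 0% = vehicle only and 100% = reference agonist; nearly all actives have a fitted effect of over 70% in size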). An outline of the steps: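 Reporter-gene assay. […] controls beta-lactamase in HEK 293 GripTite cells; after 18 hrs with compound, CCF4 substrate is added for 2 hrs and fluorescence is read.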
In experiment [13] the target is Peroxisome proliferator-activated receptor gamma (Homo sapiens) (UniProt P37231). As to the kind of experiment: qHTS assay for small molecule antagonists of peroxisome proliferator-activated receptor gamma signaling (AID 588537; active = well fitted inhibition curve with a large enough effect in the signal ratio, with a control signal flat, not every such curve was filed as active; the % refers to the signal ratio;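 note: reporter cells co-stimulated with 50 nM rosiglitazone agonist during compound treatment; % of control where 0% means no effect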). An outline of the steps: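 Inhibitors of agonist-stimulated UAS-bla reporter activity were sought in HEK293 cells; rosiglitazone (50 nM) defined full signal and DMSO baseline. Curves fitted to Hill model gave IC50 and efficacy.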

Experiment [14] deals with Vitamin D3 receptor (Homo sapiens) (UniProt P11473). In words: qHTS assay for small molecule antagonists of vitamin D receptor signaling (AID 588541; calls by dose curve). An outline of the steps: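 Antagonist-mode beta-lactamase reporter assay: HEK293T VDR-UAS-bla cells were exposed to titrated compound alongside 1-alpha,25-dihydroxyvitamin D3 at 3 nM final for 16 h. Values were normalized to the 50 nM agonist control and DMSO basal, with IC50 and efficacy from Hill equation fits.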
Vitamin D3 receptor (Homo sapiens), sequence (P11473 whole entry, looked up): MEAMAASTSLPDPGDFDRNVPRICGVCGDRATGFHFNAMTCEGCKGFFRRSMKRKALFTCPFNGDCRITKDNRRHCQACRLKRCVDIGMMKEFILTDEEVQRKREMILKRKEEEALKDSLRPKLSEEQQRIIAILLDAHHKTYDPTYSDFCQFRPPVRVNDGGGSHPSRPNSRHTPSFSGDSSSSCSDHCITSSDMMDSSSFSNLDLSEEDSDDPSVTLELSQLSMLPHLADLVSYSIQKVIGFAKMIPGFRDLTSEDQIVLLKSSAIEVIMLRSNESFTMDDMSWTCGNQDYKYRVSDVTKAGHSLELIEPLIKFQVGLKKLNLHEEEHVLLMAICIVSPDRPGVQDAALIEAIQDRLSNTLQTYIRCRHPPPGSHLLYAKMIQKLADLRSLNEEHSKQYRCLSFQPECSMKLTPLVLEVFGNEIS

Experiment [15] shares this target. In words: qHTS assay for small molecule agonists of vitamin D receptor signaling (AID 588543; calls by dose curve;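 note: 0% = DMSO basal and 100% = reference agonist control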). The essentials: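 Agonist-mode beta-lactamase reporter: HEK293T VDR-UAS-bla cells in charcoal-stripped 2% FBS, compound series 16 h 37 C, CCF4 2 h RT. EC50 from Hill fit, scaled against DMSO and 50 nM calcitriol control.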
Experiment [16] is described as follows: qHTS assay for small molecule antagonists of peroxisome proliferator-activated receptor delta signaling (AID 588535; active = well fitted inhibition curve with a large enough effect in the signal ratio, with a control signal flat, not every such curve was filed as active; the % refers to the signal ratio; note: potency is the fitted concentration of half-maximal effect;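 for max response: cells co-treated with a PPAR-delta agonist as stimulator during compound exposure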). The following applies: HEK293T PPARd-UAS-bla, beta-lactamase FRET ratio, 18 h; 460 nm channel. An outline of the steps: (§1)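 Cell-based beta-lactamase assay in antagonist mode: 4000 HEK293T PPAR-delta-UAS-bla cells per well, 5 hr preincubation then 18 hr compound incubation at 37 C. IC50 obtained by Hill equation fitting.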

Experiment [17] has as its target Peroxisome proliferator-activated receptor delta (Homo sapiens) (UniProt Q03181). The experiment is described as above. The essentials:
as §1

phosphoglycerate mutase (Leishmania major), sequence (Q4Q090 1-553): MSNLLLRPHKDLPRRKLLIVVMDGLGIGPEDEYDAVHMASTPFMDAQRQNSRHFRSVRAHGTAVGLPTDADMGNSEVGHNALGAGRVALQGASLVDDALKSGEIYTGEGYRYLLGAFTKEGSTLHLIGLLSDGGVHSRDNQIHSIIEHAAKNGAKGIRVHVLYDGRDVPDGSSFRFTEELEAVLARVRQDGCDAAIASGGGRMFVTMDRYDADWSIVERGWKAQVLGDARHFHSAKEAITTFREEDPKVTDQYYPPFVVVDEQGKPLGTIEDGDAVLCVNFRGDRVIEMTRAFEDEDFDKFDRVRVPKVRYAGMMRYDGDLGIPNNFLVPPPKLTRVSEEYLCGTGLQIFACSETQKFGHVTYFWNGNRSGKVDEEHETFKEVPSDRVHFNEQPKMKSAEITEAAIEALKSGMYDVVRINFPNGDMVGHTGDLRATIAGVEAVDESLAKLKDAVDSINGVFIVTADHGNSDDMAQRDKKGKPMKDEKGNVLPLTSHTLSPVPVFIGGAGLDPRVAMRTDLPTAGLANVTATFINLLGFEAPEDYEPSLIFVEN
Peroxisome proliferator-activated receptor delta (Homo sapiens), sequence (Q03181 whole entry, looked up): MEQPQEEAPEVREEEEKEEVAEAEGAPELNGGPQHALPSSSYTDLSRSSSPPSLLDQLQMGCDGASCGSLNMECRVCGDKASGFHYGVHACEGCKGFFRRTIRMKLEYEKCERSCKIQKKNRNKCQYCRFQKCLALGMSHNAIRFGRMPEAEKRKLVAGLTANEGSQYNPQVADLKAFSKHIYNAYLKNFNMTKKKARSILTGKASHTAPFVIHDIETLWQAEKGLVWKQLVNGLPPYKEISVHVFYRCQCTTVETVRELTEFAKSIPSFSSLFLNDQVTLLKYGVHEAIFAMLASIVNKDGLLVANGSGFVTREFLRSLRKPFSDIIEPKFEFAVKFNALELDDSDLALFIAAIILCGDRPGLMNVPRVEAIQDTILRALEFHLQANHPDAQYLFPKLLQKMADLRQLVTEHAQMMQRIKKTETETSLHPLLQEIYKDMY

With `CNC(=O)[C@H]1O[C@@H](n2cnc3c(NCc4cccc(I)c4)ncnc32)[C@H](O)[C@@H]1O`, the Potency entry in experiment [1], in experiment [2], in experiment [3], in experiment [4] and in experiment [5] was “inactive” throughout.

Regarding `CC1OC1P(=O)(O)O` (stereo not drawn), the Potency entry in experiment [1], in experiment [2], in experiment [3] and in experiment [6] was “inactive” in each case.

Take `NCCNC(=O)c1ncsc1-c1cccc(F)c1`: the Potency result in experiment [1], in [2], in experiment [3], in experiment [4], in experiment [6] and in experiment [5] was “inactive” in each case.

`Cc1ccc(S(=O)(=O)/C=C/C#N)cc1`: the Potency entry in [1], in [2], in experiment [3] and in [4] was “inactive” each time. The Potency in [5] was 10 µM (active).

On to `CN(C)CCC(c1ccc(Cl)cc1)c1ccccn1` (stereo not drawn), for which the Potency entry in experiment [1], in experiment [2], in experiment [3], in experiment [4] and in experiment [8] was “inactive” each time. For the same compound, the activation in experiment [7] was 0.717% (inactive). In addition, the compound was classed as inactive in experiment [9]. The max response in [10] was determined as 8.67%.

`O=[N+]([O-])c1ccc(CSc2ncnc3c2ncn3[C@@H]2O[C@H](CO)[C@@H](O)[C@H]2O)cc1`: the Potency entry in experiment [1], in [2], in experiment [3], in [4] and in [5] was “inactive” in each case.

Regarding `c1ccc(-c2ccccn2)nc1`, the Potency entry in experiment [1], in experiment [2], in experiment [3], in [4], in [6] and in experiment [5] was “inactive” in each case.

Regarding `CN1CCC[C@H]1c1cccnc1`, the Potency result in [1], in [2], in [3], in experiment [4], in experiment [6] and in [12] was “inactive” each time. In addition, the Potency entry in [13] is “inactive”. The compound was called inactive in experiment [11], in [9], in experiment [14] and in experiment [15].

For `c1cnc2c(c1)ccc1cccnc12`, the Potency entry in experiment [1], in experiment [2], in [3] and in experiment [4] was “inactive” throughout. The figures for the Potency in experiment [5] and in experiment [17] were 3.55 µM (active) and 17.8 µM (active), respectively. For the same compound, in experiment [16], the max response was -78.3%. In experiment [15], the outcome was inactive.

Turning to `CN(C)CCCO[C@@H]1[C@H]2OC(C)(C)O[C@H]2O[C@@H]1[C@H](O)CO`, the Potency entry in experiment [1], in experiment [2], in [3], in experiment [4] and in experiment [5] was “inactive” in each case.

With `C[N+](C)(CCCCCC[N+](C)(C)CCCN1C(=O)c2cccc3cccc(c23)C1=O)CCCN1C(=O)c2cccc3cccc(c23)C1=O`, the Potency result in [1], in experiment [2], in experiment [3], in [4] and in experiment [5] was “inactive” in each case.
